Reference: ChEMBL document CHEMBL3988442, “University of Dundee, Small-Polar-MMV Screening Library” (2021)
For some assays here: Potency and affinity values are given separately.

What was measured:
Parameters in all cases: scale not given: direction of the effect not stated beside the values
[1] = target: Protein translocase subunit SecA (Escherichia coli (strain K12)) (UniProt P10408); assay: Assay to Identify E. coli SecA ATPase Inhibitors; assay type: functional; settings: 30 µM
[2] = target: T1, Ubiquitin-activating enzyme e1, putative (Leishmania donovani (strain BPK282A1)) (UniProt E9BSI1); assay: Leishmania donovani Ubiquitin Activating Enzyme (LdE1); assay type: functional; settings: 30 µM
T1 sequence (whole entry): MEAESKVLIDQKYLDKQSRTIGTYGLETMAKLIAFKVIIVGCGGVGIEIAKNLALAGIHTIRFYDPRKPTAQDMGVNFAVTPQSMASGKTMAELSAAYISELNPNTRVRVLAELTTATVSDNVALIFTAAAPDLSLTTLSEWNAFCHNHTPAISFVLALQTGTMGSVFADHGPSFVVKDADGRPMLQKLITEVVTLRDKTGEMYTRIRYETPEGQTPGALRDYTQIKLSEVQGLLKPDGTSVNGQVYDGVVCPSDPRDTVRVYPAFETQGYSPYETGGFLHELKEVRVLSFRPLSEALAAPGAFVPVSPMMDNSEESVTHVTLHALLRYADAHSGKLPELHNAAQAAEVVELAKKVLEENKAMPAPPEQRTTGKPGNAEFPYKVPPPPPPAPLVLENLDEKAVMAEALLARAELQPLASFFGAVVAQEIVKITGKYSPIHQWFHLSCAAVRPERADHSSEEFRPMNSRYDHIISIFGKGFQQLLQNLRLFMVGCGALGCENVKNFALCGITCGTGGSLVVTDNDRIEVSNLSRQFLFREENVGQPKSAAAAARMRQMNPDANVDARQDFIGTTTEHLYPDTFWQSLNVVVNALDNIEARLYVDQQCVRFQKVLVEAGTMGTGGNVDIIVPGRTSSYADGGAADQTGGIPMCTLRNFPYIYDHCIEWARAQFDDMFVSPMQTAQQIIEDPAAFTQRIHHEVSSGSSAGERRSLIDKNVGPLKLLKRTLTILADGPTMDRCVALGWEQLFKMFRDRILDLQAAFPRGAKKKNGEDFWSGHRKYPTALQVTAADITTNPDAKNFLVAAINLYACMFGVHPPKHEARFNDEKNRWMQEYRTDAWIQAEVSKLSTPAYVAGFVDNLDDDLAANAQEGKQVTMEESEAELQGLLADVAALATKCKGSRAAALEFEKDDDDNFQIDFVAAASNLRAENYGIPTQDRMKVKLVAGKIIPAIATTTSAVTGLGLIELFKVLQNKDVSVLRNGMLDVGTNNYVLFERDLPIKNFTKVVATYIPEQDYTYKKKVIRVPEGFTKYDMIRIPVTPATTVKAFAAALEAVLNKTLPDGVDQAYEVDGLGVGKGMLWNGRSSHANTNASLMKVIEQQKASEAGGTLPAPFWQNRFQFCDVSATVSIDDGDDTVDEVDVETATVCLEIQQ

[3] = target: AMP-activated protein kinase, AMPK (Homo sapiens) (UniProt P54646+O43741+P54619+Q9UGJ0+Q9Y478+Q13131+Q9UGI9); assay: AMP-dependent Kinase enzyme assay. An in vitro enzyme assay that detects ADP turnover that is directly proportional to AMPK activity. This uses naive AMPK that is activated during the assay with MK-8722; assay type: functional; settings: 30 µM
[4] = target: Sialic acid-binding Ig-like lectin 9 (Homo sapiens) (UniProt Q9Y336); assay: Hs-Siglec9 ALPHAscreen SOP 20170721; settings: 10 µM
[5] = system: Trypanosoma cruzi; assay: Trypanosoma cruzi phosphomannomutase and mannose-1-phosphate guanylyltransferase assay; assay type: functional; settings: 10 µM
[6] = target: T2, Arginase-2, mitochondrial (Homo sapiens) (UniProt P78540); assay: in vitro enzyme assay to detect the production of urea directly proportional to the activity of Arginase II; assay type: functional; settings: 33.3 µM; also: in the data most compounds retested in dose-response had high values
T2 sequence (whole entry): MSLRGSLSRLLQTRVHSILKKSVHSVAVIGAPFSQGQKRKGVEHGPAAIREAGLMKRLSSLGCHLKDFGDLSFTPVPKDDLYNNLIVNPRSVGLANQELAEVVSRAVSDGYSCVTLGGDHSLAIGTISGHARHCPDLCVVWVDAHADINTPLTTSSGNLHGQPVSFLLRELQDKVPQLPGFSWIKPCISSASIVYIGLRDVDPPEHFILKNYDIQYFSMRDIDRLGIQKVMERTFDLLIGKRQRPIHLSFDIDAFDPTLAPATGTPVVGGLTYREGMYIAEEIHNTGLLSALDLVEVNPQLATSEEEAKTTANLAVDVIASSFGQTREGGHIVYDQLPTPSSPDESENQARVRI

[7] = target: T3, Proteasome subunit beta (Trypanosoma cruzi) (UniProt O96673); assay: Trypanosoma cruzi proteasome chymotrypsin-like activity (TcProtChymo) assay.; also: in the data most compounds retested in dose-response had high values; assay type: functional; settings: 9.37 µM
T3 sequence (whole entry): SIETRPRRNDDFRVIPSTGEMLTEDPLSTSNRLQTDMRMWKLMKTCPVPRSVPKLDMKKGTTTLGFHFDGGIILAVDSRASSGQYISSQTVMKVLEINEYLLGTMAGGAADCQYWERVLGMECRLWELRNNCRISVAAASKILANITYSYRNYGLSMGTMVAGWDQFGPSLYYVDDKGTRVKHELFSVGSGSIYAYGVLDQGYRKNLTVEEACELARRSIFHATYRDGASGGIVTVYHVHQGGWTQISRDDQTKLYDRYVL

[8] = organism: Homo sapiens; assay: To identify inhibition of the IFN signalling (Jak-Stat) pathway via expression of an eGFP reporter gene under the control of an IFN-stimulated response element (ISRE) containing MxA promoter.; assay type: functional; settings: 30 µM
[9] = target: T4, Tyrosyl-tRNA synthetase, putative (Trypanosoma cruzi (strain CL Brener)) (UniProt Q4DSP6); assay: Trypanosoma cruzi tyrosyl tRNA synthetase (TcYRS) _High Tyrosine SOP; assay type: functional; settings: 30 µM; also: in the data most compounds retested in dose-response had high values
T4 sequence (whole entry): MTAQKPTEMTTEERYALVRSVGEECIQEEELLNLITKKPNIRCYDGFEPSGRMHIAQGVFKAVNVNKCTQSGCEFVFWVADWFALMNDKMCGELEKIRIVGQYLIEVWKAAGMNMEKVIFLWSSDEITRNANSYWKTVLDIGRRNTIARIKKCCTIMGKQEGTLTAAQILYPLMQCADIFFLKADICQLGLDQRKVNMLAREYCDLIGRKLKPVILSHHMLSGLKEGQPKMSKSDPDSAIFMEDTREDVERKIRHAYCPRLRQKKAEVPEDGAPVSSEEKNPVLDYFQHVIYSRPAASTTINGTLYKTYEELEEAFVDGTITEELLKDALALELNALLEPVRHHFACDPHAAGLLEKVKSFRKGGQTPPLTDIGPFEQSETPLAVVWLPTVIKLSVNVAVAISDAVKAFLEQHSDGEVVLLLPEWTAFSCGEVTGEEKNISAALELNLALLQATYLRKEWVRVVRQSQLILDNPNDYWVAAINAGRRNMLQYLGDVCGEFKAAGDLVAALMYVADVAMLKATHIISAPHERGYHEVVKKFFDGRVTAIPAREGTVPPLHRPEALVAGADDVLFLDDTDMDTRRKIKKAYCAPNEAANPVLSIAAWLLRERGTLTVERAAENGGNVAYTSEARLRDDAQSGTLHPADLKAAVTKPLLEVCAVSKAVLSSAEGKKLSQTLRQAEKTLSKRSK

[10] = target: T4, Tyrosyl-tRNA synthetase, putative (Trypanosoma cruzi (strain CL Brener)); assay: Trypanosoma cruzi tyrosyl tRNA synthetase (TcYRS) SOP; assay type: functional; settings: 30 µM
[11] = target: Chromo domain-containing protein 1 (Saccharomyces cerevisiae (strain ATCC 204508 / S288c) (Baker's yeast)) (UniProt P32657); assay: ScCHD-1 Enzyme Inhibition Assay; assay type: functional; settings: 30 µM; also: in the data most compounds retested in dose-response had high values
Chain of Chromo domain-containing protein 1 (Saccharomyces cerevisiae (strain ATCC 204508 / S288c) (Baker's yeast)) (P32657 whole entry, the tested form may be a part): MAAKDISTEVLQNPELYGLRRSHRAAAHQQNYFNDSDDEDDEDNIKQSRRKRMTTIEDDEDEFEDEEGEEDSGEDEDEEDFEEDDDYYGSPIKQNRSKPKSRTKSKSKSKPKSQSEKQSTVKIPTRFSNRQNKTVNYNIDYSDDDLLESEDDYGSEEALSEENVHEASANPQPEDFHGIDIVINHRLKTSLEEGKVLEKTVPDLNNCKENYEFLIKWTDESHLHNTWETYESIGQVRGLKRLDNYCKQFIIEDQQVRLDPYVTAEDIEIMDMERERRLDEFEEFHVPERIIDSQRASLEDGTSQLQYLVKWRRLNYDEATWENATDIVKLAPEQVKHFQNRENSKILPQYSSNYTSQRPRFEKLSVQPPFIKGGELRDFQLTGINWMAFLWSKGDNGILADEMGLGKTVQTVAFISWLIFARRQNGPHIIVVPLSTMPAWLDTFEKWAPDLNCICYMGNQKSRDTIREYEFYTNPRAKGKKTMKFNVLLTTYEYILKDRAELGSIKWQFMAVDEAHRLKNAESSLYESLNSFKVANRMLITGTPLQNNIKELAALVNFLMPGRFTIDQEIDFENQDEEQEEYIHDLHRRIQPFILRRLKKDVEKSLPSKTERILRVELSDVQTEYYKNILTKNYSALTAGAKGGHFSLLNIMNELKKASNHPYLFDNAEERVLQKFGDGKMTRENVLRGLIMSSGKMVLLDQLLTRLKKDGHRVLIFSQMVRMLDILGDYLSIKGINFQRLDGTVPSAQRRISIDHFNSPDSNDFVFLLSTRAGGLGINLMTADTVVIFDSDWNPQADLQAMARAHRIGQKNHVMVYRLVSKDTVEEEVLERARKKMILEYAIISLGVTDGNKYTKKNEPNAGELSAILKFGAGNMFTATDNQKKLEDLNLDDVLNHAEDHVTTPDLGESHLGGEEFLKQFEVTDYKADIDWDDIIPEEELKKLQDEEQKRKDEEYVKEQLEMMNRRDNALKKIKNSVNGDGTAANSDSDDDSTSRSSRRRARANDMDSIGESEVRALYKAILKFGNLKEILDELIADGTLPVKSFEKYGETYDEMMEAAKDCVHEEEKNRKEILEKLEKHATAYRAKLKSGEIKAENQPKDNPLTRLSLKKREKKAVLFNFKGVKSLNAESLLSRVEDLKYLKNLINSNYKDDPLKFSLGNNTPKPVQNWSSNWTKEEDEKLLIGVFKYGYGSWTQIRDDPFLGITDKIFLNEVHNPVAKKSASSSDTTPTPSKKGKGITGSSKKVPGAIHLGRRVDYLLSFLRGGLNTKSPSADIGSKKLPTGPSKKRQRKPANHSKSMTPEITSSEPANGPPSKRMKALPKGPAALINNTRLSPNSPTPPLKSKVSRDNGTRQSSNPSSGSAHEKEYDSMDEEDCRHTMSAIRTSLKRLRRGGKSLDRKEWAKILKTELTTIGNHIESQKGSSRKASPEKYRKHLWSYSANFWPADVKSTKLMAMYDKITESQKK

Chain of Sialic acid-binding Ig-like lectin 9 (Homo sapiens) (Q9Y336 whole entry): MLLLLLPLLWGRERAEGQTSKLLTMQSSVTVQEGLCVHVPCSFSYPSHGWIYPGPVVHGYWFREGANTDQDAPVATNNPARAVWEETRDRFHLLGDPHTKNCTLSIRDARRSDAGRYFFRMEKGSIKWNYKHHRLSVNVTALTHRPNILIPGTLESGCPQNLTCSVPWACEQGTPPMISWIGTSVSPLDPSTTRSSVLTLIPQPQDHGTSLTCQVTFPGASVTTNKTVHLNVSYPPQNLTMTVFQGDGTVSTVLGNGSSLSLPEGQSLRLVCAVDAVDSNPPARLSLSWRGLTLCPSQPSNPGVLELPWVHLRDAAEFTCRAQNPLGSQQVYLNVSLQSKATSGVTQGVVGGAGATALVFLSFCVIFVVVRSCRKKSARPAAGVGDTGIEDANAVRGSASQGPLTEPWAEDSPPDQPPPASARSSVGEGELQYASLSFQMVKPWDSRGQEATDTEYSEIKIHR
Chain of Protein translocase subunit SecA (Escherichia coli (strain K12)) (P10408 whole entry): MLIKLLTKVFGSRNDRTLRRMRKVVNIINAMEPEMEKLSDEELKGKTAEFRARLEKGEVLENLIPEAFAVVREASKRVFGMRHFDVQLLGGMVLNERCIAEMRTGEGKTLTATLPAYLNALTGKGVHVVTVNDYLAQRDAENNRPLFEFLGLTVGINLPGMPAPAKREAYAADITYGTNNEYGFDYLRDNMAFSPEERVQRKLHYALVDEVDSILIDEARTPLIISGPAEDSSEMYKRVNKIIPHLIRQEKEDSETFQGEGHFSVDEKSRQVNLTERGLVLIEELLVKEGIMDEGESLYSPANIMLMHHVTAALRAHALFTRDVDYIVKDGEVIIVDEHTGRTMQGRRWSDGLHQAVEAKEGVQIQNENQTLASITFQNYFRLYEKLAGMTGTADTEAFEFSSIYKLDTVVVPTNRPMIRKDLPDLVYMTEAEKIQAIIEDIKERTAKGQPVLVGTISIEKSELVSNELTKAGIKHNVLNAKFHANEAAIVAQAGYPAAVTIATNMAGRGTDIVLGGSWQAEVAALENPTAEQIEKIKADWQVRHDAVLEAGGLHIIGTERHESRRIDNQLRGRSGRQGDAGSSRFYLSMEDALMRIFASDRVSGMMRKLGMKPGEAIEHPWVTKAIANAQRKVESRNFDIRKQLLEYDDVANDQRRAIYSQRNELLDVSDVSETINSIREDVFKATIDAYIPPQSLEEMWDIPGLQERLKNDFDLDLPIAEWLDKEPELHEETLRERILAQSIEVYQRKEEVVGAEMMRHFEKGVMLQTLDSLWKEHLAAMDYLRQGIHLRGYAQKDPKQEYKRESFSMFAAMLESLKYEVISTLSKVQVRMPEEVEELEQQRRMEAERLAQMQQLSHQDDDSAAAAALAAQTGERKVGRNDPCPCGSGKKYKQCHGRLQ

| Compound | Percent Effect [1] [%] | Percent Effect [2] [%] | Percent Effect [3] [%] | Percent Effect [4] [%] | Percent Effect [5] [%] | Percent Effect [6] [%] | Percent Effect [7] [%] | Percent Effect [8] [%] | Percent Effect [9] [%] | Percent Effect [10] [%] | Percent Effect [11] [%] |
| --- | --- | --- | --- | --- | --- | --- | --- | --- | --- | --- | --- |
| Cc1noc(Cl)c1CCC(=O)N1CCN(c2ncccn2)CC1 | -1.95 | 10.5 | -1.41 | -4.66 | -11.1 | 5.75 | 7.02 | 21.6 | 5.42 | 13.6 | 1.74 |
| Cc1csc(N2CCCN(C(=O)C3(C#N)CCCCC3)CC2)n1 | -0.0182 | -2.63 | 4.54 | -2.41 | -0.188 | 0.766 | -3.34 | -13.6 | 0.49 | -2.44 | 10.4 |
| CN(Cc1ccncc1)C(=O)Nc1cnn(CC2CCCO2)c1 (configuration not stated) | 0.7 | 5.41 | -6.68 | -2.66 | -3.67 | 0.952 | 20 | 17.6 | -1.59 | 2.44 | -5.74 |
| CCn1nc(CC(C)C)cc1C(=O)NCCn1cccc1 | -6.33 | -1.39 | 1.75 | 1.17 | -3.01 | -3.09 | 11.6 | -24.3 | 0 | -2.56 | 1.57 |
| Cc1cnn(CCNCc2cccnc2)c1 | -3.48 | -11.4 | 6.23 | 2.04 | -2.36 | 1.5 | 8.92 | 16.9 | 2.08 | 7.59 | -6.41 |
| CCN(CC)C(=O)Nc1cc2c(cc1SC)OCCO2 | -0.336 | 8.11 | -6.12 | 9.01 | 3.71 | 27.5 | 3.47 | -7.38 | 4.95 | 8.54 | -6.4 |
| Cc1cc(CNC(=O)N2CCN(c3nc(C)c(C)s3)CC2)no1 | -9.13 | 18.9 | -4.31 | 31.4 | 9.18 | 45 | 17.2 | 14 | 8.91 | 15.8 | -4.46 |
| Cc1cccc(CN2CCc3ncnc(C)c3CC2)n1 | 1.12 | 8.22 | 5.73 | 7.82 | -5.75 | -0.798 | 13.4 | 4.7 | -1.04 | 8.64 | -4.79 |
| COc1ccc2cc(C(=O)N3CCCCC3CC(N)=O)[nH]c2c1 (configuration not stated) | -4.78 | 15.6 | 7.25 | 13.8 | -0.187 | -3.56 | 5.57 | -10.4 | 5.83 | 12.2 | -4.84 |
| O=C(c1ccc2c(c1)COC2)N1CCC(Nc2cccnn2)CC1 | -4.96 | 13 | -6.23 | 11.4 | 5.06 | -3.56 | 1.52 | 21.5 | 8.74 | 24.4 | -7.05 |
| c1ccc(-n2nnnc2CN2CCCC(Cn3cncn3)C2)cc1 (configuration not stated) | -1.71 | 6.33 | 5.51 | 4.14 | -5.03 | 0.645 | 9.61 | 4.63 | 3.12 | 10.1 | -17.9 |
| Cn1nc2c(cc1=O)CN(CCc1nc3ccccc3c(=O)[nH]1)CC2 | -4.31 | 5.48 | -206 | -0.89 | 8.23 | 2.27 | 17.9 | 6.4 | -1.07 | 0 | -7.87 |
| CCc1cc(N2CCCNCC2)n2nc(C)c(C)c2n1 | -1.91 | 8 | 2.19 | 2.6 | -3.41 | 3.65 | 16 | 12.2 | 1.64 | 11.1 | -6.23 |
| Cc1nc(C2CCCN(C(=O)c3sccc3C3CC3)C2)no1 (configuration not stated) | -1.32 | -1.39 | -29 | -2.96 | -0.486 | -0.442 | 11.9 | 5.93 | 0 | 0 | -0.247 |
| Cc1cc(CNCc2c(C)nn(C)c2N2CCOCC2)no1 | -3.31 | 10.5 | -9.93 | 7.93 | 7.14 | 3.06 | 3.68 | -11.7 | 3.43 | 19.5 | -11 |
| COc1ccc(F)c(CN2CCC3(CCC(=O)N(CC(N)=O)C3)CC2)c1 | -4.11 | 5.33 | -12.6 | -1.01 | -3.02 | -3.12 | 12.4 | 36.4 | 6.01 | 8.64 | -5.79 |
| COc1ccc(CN2CCCCC2CNC(=O)OC(C)(C)C)cc1F (configuration not stated) | -3.55 | 0 | -2.98 | 21.3 | -1.86 | -1.74 | 0.0858 | -23.7 | -2.15 | 1.24 | -2.09 |
| Cc1ccc(CC(=O)N2CCCC(c3cc(C)[nH]n3)C2)cn1 (configuration not stated) | -4.35 | 13.5 | -1.96 | 17.6 | 5.66 | -4.25 | 3.77 | 12.1 | 3.96 | 15.8 | -0.933 |
| Cc1ccc2cnn(CCC(=O)Nc3c(C)nn(C)c3C)c2c1 | -3.51 | 5.2 | 2.92 | 2.18 | -4.03 | -4.14 | 5.16 | -0.975 | 2.15 | 8.64 | -0.912 |
| C[S+]([O-])c1nncn1CC(=O)c1ccc2c(c1)CCO2 (configuration not stated) | -5.7 | 8.11 | -3.44 | 36.4 | 3.23 | 26.6 | 12.4 | -10.5 | 3.23 | 16.1 | -9.11 |
| COCCOc1ccccc1CNCc1c(C)nn(C)c1N(C)C | -4.61 | 8.11 | -17.4 | -0.683 | -2.92 | -0.802 | 1.26 | -12 | 5.42 | 11.1 | -4.5 |
| Cc1cc(=O)n(CC(=O)NCC2CCCO2)c(-c2cccc(Cl)c2)n1 (configuration not stated) | -4.72 | 18.2 | -2.1 | 12.6 | 6.59 | 11 | 9.15 | -10.7 | 5.38 | 16.1 | -4.38 |
